# Screening data from PubChem.
# An excerpt weighted towards active compounds, which were near 13% of everything screened.
# USP7 block: inhibitors of human USP7 deubiquitinase; Ubiquitin carboxyl-terminal hydrolase 7 (Homo sapiens), Q93009; purified USP7, Ub-rhodamine cleavage fluorescence; inhibition, % at 20 µM; 0.3% of 47,000 active
# USP8 inh: inhibitors of human USP8 deubiquitinase. 4.2% of 47,000 active. Ubiquitin carboxyl-terminal hydrolase 8 (Homo sapiens), P40818. inhibition, % at 20 µM. purified USP8, Ub-rhodamine cleavage fluorescence, 30 min
# Target sequence (P40818 whole entry, looked up): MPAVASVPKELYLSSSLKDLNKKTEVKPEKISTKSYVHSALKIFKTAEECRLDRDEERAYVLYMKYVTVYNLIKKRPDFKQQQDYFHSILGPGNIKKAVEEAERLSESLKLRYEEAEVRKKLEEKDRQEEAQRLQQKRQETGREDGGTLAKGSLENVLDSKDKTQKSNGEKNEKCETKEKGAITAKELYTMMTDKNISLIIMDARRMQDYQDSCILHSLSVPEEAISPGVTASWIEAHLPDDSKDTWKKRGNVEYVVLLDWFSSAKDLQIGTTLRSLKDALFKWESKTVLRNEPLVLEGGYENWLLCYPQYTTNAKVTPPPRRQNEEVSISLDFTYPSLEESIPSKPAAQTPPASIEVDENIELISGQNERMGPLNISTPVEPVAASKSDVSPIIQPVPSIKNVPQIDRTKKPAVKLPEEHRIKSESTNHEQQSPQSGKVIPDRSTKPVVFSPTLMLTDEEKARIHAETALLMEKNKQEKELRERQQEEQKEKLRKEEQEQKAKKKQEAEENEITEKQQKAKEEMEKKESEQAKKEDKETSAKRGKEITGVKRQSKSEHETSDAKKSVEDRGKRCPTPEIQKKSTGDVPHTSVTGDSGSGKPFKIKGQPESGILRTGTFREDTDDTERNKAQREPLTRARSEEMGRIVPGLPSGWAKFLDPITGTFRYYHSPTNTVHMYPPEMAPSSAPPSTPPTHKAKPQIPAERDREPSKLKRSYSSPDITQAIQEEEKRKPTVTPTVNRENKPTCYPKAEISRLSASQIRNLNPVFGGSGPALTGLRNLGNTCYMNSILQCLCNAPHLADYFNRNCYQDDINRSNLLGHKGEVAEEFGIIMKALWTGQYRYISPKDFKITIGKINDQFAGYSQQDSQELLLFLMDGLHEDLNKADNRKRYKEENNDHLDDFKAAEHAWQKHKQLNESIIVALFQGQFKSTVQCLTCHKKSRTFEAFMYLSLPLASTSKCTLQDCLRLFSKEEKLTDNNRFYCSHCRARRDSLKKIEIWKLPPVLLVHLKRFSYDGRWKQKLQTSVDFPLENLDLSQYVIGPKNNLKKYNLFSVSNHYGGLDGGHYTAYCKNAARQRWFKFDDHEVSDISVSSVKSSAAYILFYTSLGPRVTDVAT
# USP28 block: inhibitors of human USP28 deubiquitinase. inhibition, % at 25 µM. Ubiquitin carboxyl-terminal hydrolase 28 (Homo sapiens), Q96RU2. purified USP28, Ub-rhodamine cleavage fluorescence, 30 min. 3% of 47,000 active
# USP10 block: inhibitors of human USP10 deubiquitinase; Ubiquitin carboxyl-terminal hydrolase 10 (Homo sapiens), Q14694; purified USP10, Ub-rhodamine fluorescence, 60 min; inhibition, % at 20 µM; 1.1% of 47,000 active; AID 1645856, 2021
# USP17 block: inhibitors of human USP17 deubiquitinase; 6.5% of 47,000 active; inhibition, % at 50 µM; AID 1645855, 2021; Ubiquitin carboxyl-terminal hydrolase 17-like protein 5 (Homo sapiens), A8MUK1; purified USP17, Ub-rhodamine cleavage fluorescence, 3 h
# USP30 inh: inhibitors of human USP30 deubiquitinase; Ubiquitin carboxyl-terminal hydrolase 30 (Homo sapiens), Q70CQ3; purified USP30, Ub-rhodamine cleavage fluorescence; inhibition, % at 25 µM; 5.3% of 47,000 active; AID 1645860, 2021
# A number is an active result; n = inactive; x = no result shown. No stated cut-off is given here; in the data, active means inhibition above about 30%; inactive means the rest.
SMILES,USP7 block,USP8 inh,USP28 block,USP10 block,USP17 block,USP30 inh
CO[C@H]1/C=C/C=C\C=C\C[C@@H](OC(=O)[C@H](C)NC(=O)C2CCCCC2)[C@H](C)[C@@H](O)/C(C)=C\CCC2=CC(=O)C=C(NC(=O)C1)C2=O,n,n,n,n,46,n
CCc1nc(-c2csc(S(=O)(=O)Nc3ccccc3C)c2)no1,n,n,n,n,n,n
CCC(=O)Nc1cccnc1-c1ccc(C(=O)Nc2ccc3c(c2)OCO3)cc1,n,74.9,40.0,n,x,n
COc1ccc(C(NS(=O)(=O)c2ccc(S(=O)(=O)N3CCOCC3)cc2)c2ccccc2)cc1 (centres undefined),n,n,n,n,n,36
CC(=O)Nc1ccc2nc(NC(=O)C34CC5CC(CC(C5)C3)C4)sc2c1,n,n,n,n,37,n
CCn1cnc2c(-c3ccccc3)cn(CC(=O)Nc3cccc(C(C)=O)c3)c2c1=O,n,n,n,n,n,n
CC(C)C1=CCC2C(=C1)CCC1[C@]2(C)CCC[C@@]1(C)C(=O)O (some centres undefined),n,n,n,n,n,n
O=C(NCc1ccccn1)c1nc(-c2cn(-c3ccc(Cl)cc3)nn2)no1,n,50,n,n,n,n
CNC(=O)N1CC[C@H]2COC(=O)N(Cc3ccccc3)[C@@H]2C1,n,n,n,n,n,n
CN(c1ccccc1)c1nc(-c2ccccc2)no1,n,n,n,n,n,n
CC(=O)Nc1ccc(S(=O)(=O)N(Cc2ccc3c(c2)CCO3)C2CC2)cc1,n,n,n,n,n,n
O=C(Nc1ccccc1F)c1nc(-c2cnccn2)no1,n,n,n,n,x,n
c1coc(-c2nc3ccccc3n2CCC2CCCCC2)c1,n,68.3,n,n,36.5,n
CCOC(=O)c1noc2nc(C)nc(N3CCCC3)c12,n,n,n,n,n,n
c1ccc(CNc2ccc(-c3nc(-c4ccccc4)no3)nn2)cc1,n,41.6,n,n,n,n
COc1cccc(C(=O)NCc2[nH]nc3ccccc23)c1,n,84.1,n,n,56.6,n
O=c1[nH]c2c(cc1CNc1ccc(Oc3ccccc3)cc1)c(-c1ccc(F)cc1)nn2-c1ccccc1,50,77,n,63,n,n
COC(=O)c1cc2sccc2n1CC(=O)Nc1cccc(SC)c1,n,n,n,n,n,36.0
CC1=C(C(=O)OCCc2ccccc2)C(c2ccc3c(c2)OCO3)NC(=O)N1 (centres undefined),n,n,33.9,n,n,38.9
Cc1ccc(NC(=O)c2cc(-c3ccncc3)n[nH]2)cc1Cl,n,n,36.3,n,n,n
COC(=O)c1ccc(C2CC(=O)Nc3c2sc(C(=O)O)c3-c2ccc(OC)cc2)cc1 (centres undefined),n,n,n,n,n,34
COCCN1C(=O)c2ccccc2C(C(=O)Nc2ccccn2)C12CCCCC2 (centres undefined),n,n,n,n,n,n
CCOc1cccc(-c2noc(CSc3ccc(-c4ccccc4F)nn3)n2)c1,n,n,n,n,n,n
Cc1ccc(CC(=O)N2CCC(c3ncncc3-c3ccnc(N)c3)C2)cc1C (centres undefined),n,n,n,n,n,n
Cn1cc(NC(=O)Nc2cccc(C(F)(F)F)c2)c2ccccc2c1=O,n,97.2,61.5,68.0,97.5,78.3
SMILES,USP7 block,USP8 inh,USP28 block,USP10 block,USP17 block,USP30 inh
Cc1cccc(-n2ncc(C(=O)N3CCc4ccccc43)c2-n2cccc2)c1,n,n,n,n,n,42.4
CCN(Cc1ccccc1)C(=O)c1csc(C(=O)NC2CC2)n1,n,n,n,n,n,n
O=C(NCCN1CCNCC1)c1nc(CS(=O)(=O)c2ccccc2)no1,n,n,n,n,n,n
c1ccc(-n2nnc(-c3noc(-c4ccncc4)n3)c2-c2ccncc2)cc1,n,n,n,n,n,n
Cc1[nH]n2c(=O)c(Cl)c(-c3ccccc3)nc2c1-c1ccccc1,n,n,n,33.2,n,n
COc1ccccc1C(=O)Nc1ccc(-c2nc3ccccc3o2)c(O)c1,n,37.3,n,32.2,n,n
CN(Cc1ccc2c(c1)OCO2)C(=O)Cn1cnc2sc(-c3ccccc3)cc2c1=O,n,55.0,n,n,n,n
Cc1csc2ncc(C(=O)NCCc3ccc(Cl)cc3)c(=O)n12,n,n,n,n,37,n
CCCn1c(=O)c2nscc2n(CC(=O)Nc2ccc(F)c(F)c2)c1=O,n,n,n,n,n,n
CCN1C(=O)CCc2cc(NS(=O)(=O)c3ccccc3C(F)(F)F)ccc21,n,n,n,n,n,n
CC1=C(c2ccc(F)cc2)S(=O)(=O)N=C1N1CCCN(C(=O)C2CCC2)CC1,n,n,n,n,n,n
CN(C)c1cc(C2CCCN2C(=O)C2CN(S(C)(=O)=O)C2)ccn1 (centres undefined),n,n,n,n,n,n
Cc1nc2ccn(Cc3cccnc3)c(=O)c2cc1C(=O)NCCC(C)C,n,n,n,n,n,n
CS(=O)(=O)N[C@@H]1CN(Cc2cccc3ccccc23)C[C@H]1O,n,n,n,n,n,n
Cc1c(C)c2cc(Cl)c3c(c2oc1=O)CN(Cc1ccc(F)cc1)CO3,n,n,n,n,n,n
Cc1cccnc1NC(=O)c1noc2c1CCc1sccc1-2,n,n,n,n,n,n
Cc1ccccc1NC(=O)C(C)n1c(=O)cc(-c2ccccc2)c2c(C)nn(C)c21 (centres undefined),n,n,n,n,73.9,n
Cc1cc(C)nc(SCC(=O)N(Cc2ccco2)C2(C(=O)Nc3c(C)cccc3C)CCCCC2)n1,n,n,n,n,57.8,40.3
Cc1noc(-c2ccc(-n3cnc(C(=O)NC4CCCCCC4)c3)nc2)n1,n,35,n,n,n,n
Cc1cc(=O)oc2cc(OCC(=O)Nc3cc(Cl)ccc3N3CCOCC3)ccc12,n,n,n,n,42,50
COCCN1C(=O)c2ccccc2C(C(=O)Nc2ccc(NC(C)=O)cc2)C12CCCCC2 (centres undefined),n,n,x,n,n,x
Cn1c(=O)c2c(-c3cccc(F)c3)c(Nc3ccccc3)oc2n(C)c1=O,n,n,39,n,n,n
O=C(Nc1ccc(-n2cccc2)cc1)c1cccc([N+](=O)[O-])c1,n,31,n,n,n,37
Cc1ccc(C)c(NC(=O)Cn2c(C)ncc(C(=O)NC3CC3)c2=O)c1,n,n,n,n,n,n
O=c1[nH]c(-c2ccccn2)nc2c1CCN(Cc1cnn(-c3ccccc3)c1)C2,n,n,n,n,55,n
O=C(Cn1ccc2ccc(N3CCOCC3)nc21)N1CCN(c2ccccc2)CC1,n,n,n,n,n,n
Cc1ccc2ccc3c(c2n1)OC(N)=C(C#N)C3c1ccncc1 (centres undefined),n,66,n,n,n,n
Cc1noc(-c2ccc(-n3cnc(C(=O)NCc4ccccc4)c3)nc2)n1,n,n,n,n,n,30
Cc1cc(C2CC(=O)Nc3c2c(C)nn3-c2nc3ccccc3[nH]2)c(C)s1 (centres undefined),n,30,n,n,51,n
